From PubChem BioAssay (EPA / NIEHS)
Records with an inconclusive call do not appear. Calls of active or inactive are those of the source. The calls were made as follows, unless noted: active = hit-call score of the fitted dose curve at least 0.9, where 1 is the maximum; inactive = score below 0.9.

Experiments:
[1] = read-out: Phosphatase and tensin (PTEN), PTEN (gene 5728); assay: LTEA_HepaRG_PTEN: Life Technologies and Expression Analysis (LTEA) Assay for Phosphatase and tensin (PTEN) using HepaRG (AID 2283523); conditions: mRNA level, 48 h; actives raise or lower the signal
Method in brief: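 Expression of PTEN is quantified in the human liver line HepaRG following two days of dosing (top concentration 100 uM, half-log dilutions, 0.5% DMSO). Values derive from bidirectional curve fitting relative to DMSO controls.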

[2] = read-out: solute carrier (SLC22A1), SLC22A1 (gene 6580); assay: LTEA_HepaRG_SLC22A1: Life Technologies and Expression Analysis (LTEA) Assay for solute carrier (SLC22A1) using HepaRG (AID 2283524); conditions: mRNA level, 48 h; actives raise or lower the signal;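 as to AC50: differentiated human HepaRG liver cells in serum-free induction medium; TaqMan qRT-PCR normalized to ACTB GAPDH and POLR2A housekeeping genes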
Method in brief: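 Transcript induction or suppression of SLC22A1 in human HepaRG cultures is scored after 48 h chemical treatment, with DMSO (0.5%) as baseline for bidirectional fitting. Concentrations span eight half-log points topping at 100 uM.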

[3] = read-out: Pyruvate Dehydrogenase Kinase 4 (PDK4), PDK4 (gene 5166); assay: LTEA_HepaRG_PDK4: Life Technologies and Expression Analysis (LTEA) Assay for Pyruvate Dehydrogenase Kinase 4 (PDK4) using HepaRG (AID 2283525); conditions: mRNA level, 48 h; actives raise or lower the signal
Method in brief: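 Eight-point, half-log concentration series (max 100 uM, 0.5% DMSO) applied to differentiated HepaRG cells for 48 h in duplicate. Endpoint: PDK4 mRNA induction or repression by qRT-PCR against DMSO baseline.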

[4] = read-out: Nuclear factor erythroid 2-related factor 2 (Homo sapiens) (UniProt Q16236); assay: LTEA_HepaRG_NFE2L2: Life Technologies and Expression Analysis (LTEA) Assay for Nuclear factor erythroid 2-related factor 2 (NFE2L2) Transcription Factor using HepaRG (AID 2283527); conditions: mRNA level, 48 h; actives raise or lower the signal
Method in brief: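 Human liver HepaRG line treated in duplicate for 48 h with an eight-point series topping at 100 uM. Gene expression of NFE2L2 by qRT-PCR, bidirectionally fitted against the vehicle control.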

[5] = read-out: succinate dehydrogenase complex iron sulfur subunit B (SDHB), SDHB (gene 6390); assay: LTEA_HepaRG_SDHB: Life Technologies and Expression Analysis (LTEA) Assay for succinate dehydrogenase complex iron sulfur subunit B (SDHB) using HepaRG (AID 2283528); conditions: mRNA level, 48 h; actives raise or lower the signal
Method in brief: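 A human HepaRG culture in serum-free induction medium received test chemicals for 48 h over an eight-point range capped at 100 uM. SDHB expression change was quantified by qRT-PCR.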

[6] = read-out: Signal transducer and activator of transcription 3 (Homo sapiens) (UniProt P40763); assay: LTEA_HepaRG_STAT3: Life Technologies and Expression Analysis (LTEA) Assay for Signal transducer and activator of transcription (STAT3) using HepaRG (AID 2283529); conditions: mRNA level, 48 h; actives raise or lower the signal
Method in brief: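 In this transcriptional endpoint, HepaRG cultures receive test chemicals at up to 100 uM for 48 h, tested in duplicate. STAT3 mRNA is normalized to ACTB, GAPDH and POLR2A.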

[7] = read-out: solute carrier (SLCO1B1), SLCO1B1 (gene 10599); assay: LTEA_HepaRG_SLCO1B1: Life Technologies and Expression Analysis (LTEA) Assay for solute carrier (SLCO1B1) using HepaRG (AID 2283530); conditions: mRNA level, 48 h; actives raise or lower the signal
Method in brief: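 Human HepaRG cultures treated for 48 h with an eight-concentration half-log series topping at 100 uM; SLCO1B1 measured by qRT-PCR and fitted bidirectionally relative to DMSO.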

[8] = read-out: sulfotransferase 2A1 (SULT2A1), SULT2A1 (gene 6822); assay: LTEA_HepaRG_SULT2A1: Life Technologies and Expression Analysis (LTEA) Assay for sulfotransferase 2A1 (SULT2A1) using HepaRG (AID 2283531); conditions: mRNA level, 48 h; actives raise or lower the signal
Method in brief: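 Gene-expression endpoint in a human liver cell line: SULT2A1 mRNA change after 48 h chemical treatment, curves fitted in both directions relative to 0.5% DMSO vehicle. Concentrations spanned eight half-log steps from 100 uM.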

[9] = read-out: Transforming Growth Factor (TGFA), TGFA (gene 7039); assay: LTEA_HepaRG_TGFA: Life Technologies and Expression Analysis (LTEA) Assay for Transforming Growth Factor (TGFA) using HepaRG (AID 2283532); conditions: mRNA level, 48 h; actives raise or lower the signal
Method in brief: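 Gene expression of TGFA was quantified by qRT-PCR after human HepaRG cells were treated for 48 h with test chemicals (eight concentrations, highest 100 uM, 0.5% DMSO). Activity in either direction was fitted relative to DMSO.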

[10] = read-out: Transforming Growth Factor (TGFB1), TGFB1 (gene 7040); assay: LTEA_HepaRG_TGFB1: Life Technologies and Expression Analysis (LTEA) Assay for Transforming Growth Factor (TGFB1) Transporter using HepaRG (AID 2283533); conditions: mRNA level, 48 h; actives raise or lower the signal
Method in brief: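 Eight-point concentration-response (max 100 uM, half-log) in HepaRG under serum-free induction conditions, 48 h. TGFB1 mRNA by qRT-PCR, housekeeping-normalized.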

TIMP1, TIMP1 (gene 7076) = assay: LTEA_HepaRG_TIMP1: Life Technologies and Expression Analysis (LTEA) Assay for TIMP1 using HepaRG (AID 2283534); conditions: mRNA level, 48 h; actives raise or lower the signal
Method in brief: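 TIMP1 induction or repression in HepaRG cells after 48 h chemical exposure (eight concentrations, highest 100 uM), assessed by normalized qRT-PCR with bidirectional fitting to DMSO controls.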

[11] = read-out: Tumor necrosis factor receptor 1 (TNFRSF1A), TNFRSF1A (gene 7132); assay: LTEA_HepaRG_TNFRSF1A: Life Technologies and Expression Analysis (LTEA) Assay for Tumor necrosis factor receptor 1 (TNFRSF1A) using HepaRG (AID 2283535); conditions: mRNA level, 48 h; actives raise or lower the signal
Method in brief: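 Assay uses 48 h chemical treatment of differentiated HepaRG monolayers, tested in duplicate at eight concentrations from 100 uM downward in 0.5% DMSO. mRNA is normalized to ACTB, GAPDH and POLR2A, with induction or suppression fitted relative to vehicle.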

[12] = read-out: Thyroid Hormone Responsive (THRSP), THRSP (gene 7069); assay: LTEA_HepaRG_THRSP: Life Technologies and Expression Analysis (LTEA) Assay for Thyroid Hormone Responsive (THRSP) using HepaRG (AID 2283536); conditions: mRNA level, 48 h; actives raise or lower the signal
Method in brief: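 Cell model: human HepaRG, approx. 100,000 cells/well, 0.5% DMSO vehicle. Exposure lasts 48 h; phenobarbital 1 mM serves as induction positive control. Gene expression is measured by qRT-PCR against three endogenous control genes.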

[13] = read-out: UDP glucuronosyltransferase (UGT1A1), UGT1A1 (gene 54658); assay: LTEA_HepaRG_UGT1A1: Life Technologies and Expression Analysis (LTEA) Assay for UDP glucuronosyltransferase (UGT1A1) using HepaRG (AID 2283538); conditions: mRNA level, 48 h; actives raise or lower the signal
Method in brief: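 Cells are plated, cultured 48 h, switched to serum-free induction medium, then dosed 48 h at eight concentrations (max 100 uM, 0.5% DMSO). RNA is isolated and UGT1A1 expression measured by qRT-PCR; changes versus DMSO are fitted in both directions.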

[14] = read-out: UDP glucuronosyltransferase (UGT1A6), UGT1A6 (gene 54578); assay: LTEA_HepaRG_UGT1A6: Life Technologies and Expression Analysis (LTEA) Assay for UDP glucuronosyltransferase (UGT1A6) using HepaRG (AID 2283539); conditions: mRNA level, 48 h; actives raise or lower the signal
Method in brief: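 Measures mRNA change in HepaRG hepatic cells exposed 48 h to chemicals (eight-point, maximum 100 uM, 0.5% DMSO vehicle) in serum-free induction medium. Expression normalized to endogenous controls; DMSO served as negative control and baseline.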

[15] = read-out: X-box binding protein 1 (XBP1), XBP1 (gene 7494); assay: LTEA_HepaRG_XBP1: Life Technologies and Expression Analysis (LTEA) Assay for X-box binding protein 1 (XBP1) using HepaRG (AID 2283540); conditions: mRNA level, 48 h; actives raise or lower the signal
Method in brief: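 Eight concentrations (half-log, highest 100 uM, 0.5% DMSO) tested in duplicate on HepaRG cells over 48 h in serum-free induction medium; qRT-PCR of XBP1 normalised to ACTB, GAPDH, POLR2A.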

[16] = ATG_XTT_Cytotoxicity: Cytotoxicity Assessment in the Attagene TRANS-FACTORIAL HepG2 Assay (AID 2283584; active = hit-call score of the fitted dose curve at least 0.9, where 1 is the maximum)
Method in brief: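 24 h chemical exposure of reporter-transfected HepG2; XTT signal loss vs DMSO indicates cytotoxicity.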

[17] = LTEA_HepaRG_LDH_cytotoxicity: Cytotoxicity Assessment in the Life Technologies and Expression Analysis (LTEA) Assay (AID 2283563; active = hit-call score of the fitted dose curve at least 0.9, where 1 is the maximum)
Method in brief: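 Spent-medium LDH after 48 h chemical exposure of HepaRG cells in serum-free induction medium; eight concentrations, half-log dilutions from 100 uM, duplicate wells, fitted upward relative to 0.5% DMSO.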

[18] = read-out: Cellular tumor antigen p53 (Homo sapiens) (UniProt P04637); assay: LTEA_HepaRG_TP53: Life Technologies and Expression Analysis (LTEA) Assay for Tumor Protein P53 (TP53) using HepaRG (AID 2283537); conditions: mRNA level, 48 h; actives raise or lower the signal
Method in brief: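 Gain or loss of TP53 mRNA signal is scored relative to 0.5% DMSO after 48 h chemical treatment of HepaRG liver cells, tested in duplicate at eight half-log concentrations up to 100 uM.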

Measured: AC50

Sequence of Signal transducer and activator of transcription 3 (Homo sapiens) (P40763 whole entry, looked up): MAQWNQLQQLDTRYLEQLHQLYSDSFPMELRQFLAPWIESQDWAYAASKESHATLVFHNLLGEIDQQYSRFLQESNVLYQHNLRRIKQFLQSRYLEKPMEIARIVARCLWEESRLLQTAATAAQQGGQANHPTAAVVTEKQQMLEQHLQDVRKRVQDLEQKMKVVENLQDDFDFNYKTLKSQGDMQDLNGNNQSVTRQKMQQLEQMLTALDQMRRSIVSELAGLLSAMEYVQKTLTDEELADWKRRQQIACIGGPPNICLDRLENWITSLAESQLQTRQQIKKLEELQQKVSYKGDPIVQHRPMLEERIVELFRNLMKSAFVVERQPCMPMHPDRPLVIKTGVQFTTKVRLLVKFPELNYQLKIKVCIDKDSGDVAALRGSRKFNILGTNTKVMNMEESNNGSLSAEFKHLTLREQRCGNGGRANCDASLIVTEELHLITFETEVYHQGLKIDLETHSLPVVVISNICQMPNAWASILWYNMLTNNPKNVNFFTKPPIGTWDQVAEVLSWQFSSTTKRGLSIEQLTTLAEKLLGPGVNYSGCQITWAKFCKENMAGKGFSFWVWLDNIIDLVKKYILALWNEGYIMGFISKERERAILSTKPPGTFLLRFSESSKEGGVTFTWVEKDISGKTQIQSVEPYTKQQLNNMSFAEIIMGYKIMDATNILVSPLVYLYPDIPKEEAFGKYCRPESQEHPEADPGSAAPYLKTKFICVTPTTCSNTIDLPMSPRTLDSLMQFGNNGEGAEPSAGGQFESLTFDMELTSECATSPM
Sequence of Nuclear factor erythroid 2-related factor 2 (Homo sapiens) (Q16236 whole entry, looked up): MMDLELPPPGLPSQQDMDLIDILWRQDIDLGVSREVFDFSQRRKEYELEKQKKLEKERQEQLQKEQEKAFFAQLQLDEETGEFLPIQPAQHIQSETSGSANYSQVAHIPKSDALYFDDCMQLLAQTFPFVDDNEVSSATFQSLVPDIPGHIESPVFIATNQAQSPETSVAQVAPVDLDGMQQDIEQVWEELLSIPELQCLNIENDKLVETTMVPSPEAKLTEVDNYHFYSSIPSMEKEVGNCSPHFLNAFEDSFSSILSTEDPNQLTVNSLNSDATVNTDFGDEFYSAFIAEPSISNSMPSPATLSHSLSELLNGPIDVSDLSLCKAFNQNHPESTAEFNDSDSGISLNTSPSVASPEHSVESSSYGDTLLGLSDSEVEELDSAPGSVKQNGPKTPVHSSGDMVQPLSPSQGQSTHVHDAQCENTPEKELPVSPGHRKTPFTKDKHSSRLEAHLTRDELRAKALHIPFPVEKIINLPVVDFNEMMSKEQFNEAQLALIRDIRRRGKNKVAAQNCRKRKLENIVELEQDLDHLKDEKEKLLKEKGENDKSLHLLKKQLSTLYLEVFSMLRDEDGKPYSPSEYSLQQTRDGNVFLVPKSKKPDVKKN
Sequence of Cellular tumor antigen p53 (Homo sapiens) (P04637 whole entry, looked up): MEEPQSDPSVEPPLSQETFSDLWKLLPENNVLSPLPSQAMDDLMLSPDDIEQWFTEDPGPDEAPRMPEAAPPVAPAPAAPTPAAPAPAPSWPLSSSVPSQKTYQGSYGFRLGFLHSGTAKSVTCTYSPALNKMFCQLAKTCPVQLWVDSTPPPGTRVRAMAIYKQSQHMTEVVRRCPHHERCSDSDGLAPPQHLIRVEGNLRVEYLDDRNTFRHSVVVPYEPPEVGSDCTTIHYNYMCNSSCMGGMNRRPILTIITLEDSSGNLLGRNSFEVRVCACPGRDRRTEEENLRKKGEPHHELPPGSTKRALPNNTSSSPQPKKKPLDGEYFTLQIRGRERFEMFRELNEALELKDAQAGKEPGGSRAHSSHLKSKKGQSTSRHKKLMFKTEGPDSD

CC(C)C(=O)Nc1ccc([N+](=O)[O-])c(C(F)(F)F)c1
active: [2] 45.4 µM | [3] 9.61 µM | [4] 50 µM | [7] 63.6 µM | [8] 79.6 µM | [9] 82.3 µM | TIMP1, TIMP1 (gene 7076) 28.7 µM | [12] 10.9 µM | [13] 90.1 µM | [14] 74.7 µM | [15] 12.2 µM
inactive: [1] | [5] | [6] | [10] | [11] | [16]

O=C(O)CO
inactive: [16]

Cc1ncc([C@@H](CCCCCCc2ccc3c(n2)NCCC3)CC(=O)O)cn1
active: [3] 0.317 µM
not listed: [16] | [17] | [18]
inactive: all other assays above

c1ccc2c(c1)-c1cccc3c1c-2cc1ccccc13
active: [2] 18.8 µM | [3] 8.2 µM | [5] 11.4 µM | [6] 6.57 µM | [7] 13.7 µM | [8] 16.8 µM | [9] 7.13 µM | TIMP1, TIMP1 (gene 7076) 4.93 µM | [11] 14.7 µM | [12] 27.7 µM | [15] 12.7 µM
inactive: [1] | [4] | [10] | [13] | [14] | [17] | [16]

COCc1nnc(-c2ccc[n+]([O-])c2)n1-c1c(Cl)c(Cl)cc2[nH]c(=O)c(=O)[nH]c12
not listed: [16] | [18]
inactive: all other assays above

S=P(N1CC1)(N1CC1)N1CC1
inactive: [16]

CNC(C)=O
not listed: [18]
inactive: all other assays above

CC(C)CC(C)O (centres undefined)
not listed: [18]
inactive: all other assays above

Cc1nc(-c2ccccn2)ncc1C(=O)Nn1cc(C)c2cc(F)ccc21
active: [2] 77.7 µM | [13] 12 µM | [14] 78.5 µM
not listed: [16] | [18]
inactive: all other assays above

Cc1ccc(S(=O)(=O)NC(=O)NN2CCCCCC2)cc1
not listed: [18]
inactive: all other assays above

CC1(C)C(=O)N(Cl)C(=O)N1Cl
inactive: all assays above

OC(Cn1cncn1)(Cn1cncn1)c1ccc(F)cc1F
not listed: [17]
inactive: all other assays above

OC(CCl)CCl
not listed: [17]
inactive: all other assays above

O=C1CN(N=Cc2ccc([N+](=O)[O-])o2)C(=O)N1
active: [2] 32.7 µM | [3] 57.6 µM | [5] 16.1 µM | [12] 9.92 µM
not listed: [4]
inactive: all other assays above
